Test results published in the supplement of paper PMC12340641.
In all, about 1,000 compounds were measured (“relative growth recovery (pomalidomide 10 uM = 100%, DMSO = 0%)”: median about -1.6, highest 2% from about 21 on). Many of the other results were omitted from the sample, so the highest values are more common in it than they were.

Each compound was assayed on HEK293FT dCK*-IKZF1 (assay: relative growth recovery (pomalidomide 10 uM = 100%, DMSO = 0%); higher = more growth rescue (IKZF1 fusion degradation)). Conditions: compound concentration: 5 uM; AraC concentration: 0.3 uM; overnight pretreatment + 4 days AraC.
Experimental: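 Growth recovery screen of the molecular-glue-like (Specs) library. HEK293FT cells expressing a dCK*-IKZF1 fusion (primary) or dCK* alone (counter) were pretreated overnight with compound at 5 uM, then given 0.3 uM AraC for 4 days. Hoechst nuclei were counted by imaging. Primary: normalised to pomalidomide (100%) and DMSO (0%), mean of 2 replicates. Counter: normalised to no-AraC (100%) and AraC+DMSO (0%), single replicate.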

Row | Compound | relative growth recovery
1 | COc1ccc(-c2csc(Nc3ccc(S(=O)(=O)Nc4cc(OC)nc(OC)n4)cc3)n2)cc1 | -2.94%
2 | Cc1csc(Nc2cccc(C3CCCN3C(=O)CC3CC(C)(C)NC(C)(C)C3)n2)n1 (stereo not drawn) | -0.835%
3 | CCC(C)(C)C(=O)Nc1ccc(S(=O)(=O)Nc2ncccn2)cc1 | -5.08%
4 | Cc1cc(C)nc(NS(=O)(=O)c2ccc(NC(=S)NC(=O)/C=C/c3ccccc3)cc2)n1 | -1.71%
5 | Cc1cnc(Nc2cccc(C3CCN(C(=O)CCn4ncc5ccccc54)CC3)n2)s1 | -1.66%
6 | Cc1cnc(Nc2cccc(C3(C(N)=O)CCN(C(=O)C4CCCCC4)CC3)n2)s1 | -18.2%
7 | Cc1ccc(OCC(=O)Nc2ccc(S(=O)(=O)Nc3nc(C)cc(C)n3)cc2)cc1 | -1.25%
8 | O=C(CSc1nnc2c(n1)[nH]c1ccccc12)Nc1ccc(F)cc1 | 7.2%
9 | Cc1cnc(Nc2cccc(C3CN(C(=O)CCC4CCCCC4)CCO3)n2)s1 (stereo not drawn) | 7.2%
10 | O=C(CSc1nc2cc(Cl)ccc2[nH]1)Nc1ncccn1 | -1.69%
11 | Cc1cnc(Nc2cccc(C3CCN(C(=O)C45CC6CC(CC(C6)C4)C5)CC3)n2)s1 | 1.16%
12 | Cc1ccc(Nc2nc(-c3sc(NC(=O)c4ccccc4)nc3C)cs2)nc1 | 111%
13 | Cc1ccnc(NS(=O)(=O)c2ccc(NC(=O)c3ccccc3C)cc2)n1 | -1.84%
14 | Cc1cnc(Nc2cccc(C3CN(C(=O)C4CC4c4ccc(Cl)cc4)CCO3)n2)s1 (stereo not drawn) | 28.4%
15 | Cc1csc(Nc2cccc(C3CN(C(=O)CCOc4ccccc4C)CCO3)n2)n1 (stereo not drawn) | 62.8%
16 | Cc1ccc(N2C(=O)c3ccc(Oc4ccc(N)cc4)cc3C2=O)cc1 | -1.57%
17 | CC(=O)Nc1ccc(S(=O)(=O)Nc2ncccn2)cc1 | -3.27%
18 | CC(=O)N1CCC(Cc2cccc(Nc3nc(C)cs3)n2)CC1 | 10.6%
19 | CCOCc1ccc(C(=O)N2CCC(c3cccc(Nc4ncc(C)s4)n3)CC2)cc1 | 29.5%
20 | O=C1CCC(N2C(=O)c3ccc(N4CCC(C(=O)O)CC4)cc3C2=O)C(=O)N1 (stereo not drawn) | 1.72%
21 | Cc1cnc(Nc2cccc(C3CCN(CC(=O)Nc4c(F)cccc4F)CC3)n2)s1 | -13.4%
22 | COCCC(=O)N1CCC(c2cccc(Nc3ncc(C)s3)n2)CC1 | -3.65%
23 | Cc1ccc(C)c2c1[nH]c1nc(SCC(=O)Nc3cccc(F)c3)nnc12 | -2.81%
24 | COc1ccc(NC(=O)CN2CCC(c3cccc(Nc4ncc(C)s4)n3)CC2)cc1 | -11%
25 | Nc1ccc(Oc2ccc3c(c2)C(=O)N(c2ccccc2)C3=O)cc1 | 2.54%
26 | CCNc1nc(NCC)nc(NS(=O)(=O)c2ccc(N)cc2)n1 | 3.4%

Row | Compound | relative growth recovery
27 | Cc1ccnc(NS(=O)(=O)c2ccc(NC(=O)C34CC5CC(CC(C5)C3)C4)cc2)n1 | -6.07%
28 | Cc1cc(C)nc(NS(=O)(=O)c2ccc(NC(=O)CSc3nc4c(cc3C#N)CCCCC4)cc2)n1 | -5.67%
29 | Cc1ccnc(NS(=O)(=O)c2ccc(NS(=O)(=O)c3ccc(F)cc3)cc2)n1 | -0.59%
30 | Cc1cc(C)nc(NS(=O)(=O)c2ccc(NC(=O)c3ccccc3I)cc2)n1 | -0.26%
31 | Cc1ccnc(Nc2nc(-c3sc(NC(=O)c4ccccc4)nc3C)cs2)c1 | 111%
32 | Cc1nc(/C=C/C(=O)N2CCC(c3cc4ccccc4c(Nc4nccs4)n3)CC2)cs1 | -17.8%
33 | CCCc1cnc(Nc2cccc(C3CCN(C(=O)CN)CC3)n2)s1 | -15.8%
34 | Cc1cc(Cl)ccc1OCC(=O)Nc1ccc(S(=O)(=O)Nc2ncccn2)cc1 | -2.19%
35 | Cc1cnc(Nc2cccc(C3CCN(C(=O)C4(NC(=O)C(C)(C)C)CCCCC4)CC3)n2)s1 | -12.6%
36 | CN(CCN1CCC(C(=O)O)CC1)c1cccc2c1C(=O)N(C1CCC(=O)NC1=O)C2=O (stereo not drawn) | 5.47%
37 | Cn1cc(/C=C/C(=O)N2CCC(c3cc4ccccc4c(Nc4nccs4)n3)CC2)cn1 | -18.7%
38 | Cc1nc(Nc2cccc(C3CCCN3C(=O)c3ccc(=O)n(C)n3)n2)sc1C (stereo not drawn) | 5.83%
39 | Cc1csc(Nc2cccc(C3CCCN3C(=O)CCOc3ccccc3C)n2)n1 (stereo not drawn) | 11.5%
40 | Cc1cc(Cl)ccc1OC(C)C(=O)Nc1ccc(S(=O)(=O)Nc2ccccn2)cc1 (stereo not drawn) | 0.47%
41 | Cc1cnc(NC(=O)CN2CCC(c3cccc(Nc4nc(C)c(C)s4)n3)CC2)s1 | 30.3%
42 | Cc1nc2ccccn2c1CC(=O)N1CCOC(c2cccc(Nc3nccs3)n2)C1 (stereo not drawn) | 10.9%
43 | Cc1nc(Nc2cccc(C3CCN(C(=O)CCc4c(C)n[nH]c4C)CC3)n2)sc1C | 26%
44 | Cc1nn(C)c(C)c1/C=C/C(=O)N1CCC(c2cc3ccccc3c(Nc3nccs3)n2)CC1 | 51.1%
45 | CCCc1cnc(Nc2cccc(C3(CO)CCN(C(=O)C4CCCCC4)CC3)n2)s1 | -17%
46 | O=C(O)CCOCCNc1cccc2c1C(=O)N(C1CCC(=O)NC1=O)C2=O (stereo not drawn) | -5.19%
47 | Cc1ccnc(NS(=O)(=O)c2ccc(NC(=O)c3ccc(C)c(C)c3)cc2)n1 | 1.75%
48 | O=C(CN1CCC(c2cccc(Nc3nccs3)n2)CC1)Nc1ccc(F)cc1 | 9.19%
49 | O=C(O)CCCNc1cccc2c1C(=O)N(C1CCC(=O)NC1=O)C2=O (stereo not drawn) | 3.32%
50 | Cc1csc(Nc2cccc(C3CCN(C(=O)c4cccnc4)CC3)n2)n1 | 8.94%
51 | Cc1cccc(Nc2nc(-c3sc(NC(=O)c4ccccc4)nc3C)cs2)n1 | 121%
52 | Cc1cnc(C(=O)N2CCCC2c2cccc(Nc3nc(C)c(C)s3)n2)cn1 (stereo not drawn) | 4.79%

Row | Compound | relative growth recovery
53 | CCc1nccn1CC(=O)N1CCOC(c2cccc(Nc3ncc(C)s3)n2)C1 (stereo not drawn) | 0.35%
54 | C[C@@H](N)C(=O)N1CCC(CO)(c2cccc(Nc3ncc(-c4ccccc4)s3)n2)CC1 | -18.2%
55 | Cc1ccc(/C=C/C(=O)Nc2ccc(S(=O)(=O)Nc3ncccn3)cc2)cc1 | -2.17%
56 | CC(=O)Nc1cccc(Oc2ccc3c(c2)C(=O)N(c2ccc(OC(C)=O)cc2)C3=O)c1 | -2.76%
57 | Cc1csc(Nc2cccc(C3CCCN3C(=O)c3ccc4c(c3)CCCN4C)n2)n1 (stereo not drawn) | 7.5%
58 | CCOc1cc(C(=O)Nc2ccc(S(=O)(=O)Nc3ncccn3)cc2)cc(OCC)c1OCC | 0.09%
59 | Cc1nc(Nc2cccc(C3CCCN3C(=O)COc3ccc(F)cc3)n2)sc1C (stereo not drawn) | 14.4%
60 | COc1cccc(CCC(=O)N2CCOC(c3cccc(Nc4ncc(C)s4)n3)C2)c1 (stereo not drawn) | 15.8%
61 | Cn1nccc1/C=C/C(=O)N1CCC(c2cc3ccccc3c(Nc3nccs3)n2)CC1 | -16.9%
62 | CC(C)Cc1nc2ccccc2n1CC(=O)N1CCC(Cc2cccc(Nc3nccs3)n2)CC1 | -1.89%
63 | Cc1cc(C)nc(NS(=O)(=O)c2ccc(NC(=O)CSc3nc4c(cc3C#N)CCC4)cc2)n1 | -6.17%
64 | COc1ccc(OCCCC(=O)Nc2ccc(S(=O)(=O)Nc3ncccn3)cc2)cc1 | -3.56%
65 | CCCOc1ccc(C(=O)Nc2ccc(S(=O)(=O)Nc3nc(C)cc(C)n3)cc2)cc1 | -2.85%
66 | Cc1cccc(C(=O)Nc2ccc(S(=O)(=O)Nc3nc(C)cc(C)n3)cc2)c1 | 4.85%
67 | COCCOCC(=O)Nc1ccc(S(=O)(=O)Nc2cc(C)nc(C)n2)cc1 | -1.1%
68 | Cc1cnc(Nc2cccc(C3CN(C(=O)CN(C(=O)CC(C)C)c4ccccc4)CCO3)n2)s1 (stereo not drawn) | 1.34%
69 | CC(=O)NC1(CC(=O)N2CCC(c3cccc(Nc4ncc(C)s4)n3)CC2)CCCCC1 | -11.7%
70 | Cc1csc(Nc2cccc(C3CN(C(=O)COc4c(C)cccc4C)CCO3)n2)n1 (stereo not drawn) | 22.3%
71 | NCC(=O)N1CCC(c2cccc(Nc3ncc(Br)s3)n2)CC1 | -17.1%
72 | COc1ccc(NC(=O)CN2CCC(c3cccc(Nc4nc(C)cs4)n3)CC2)cc1 | 32.9%
73 | Cc1cc(C)nc(NS(=O)(=O)c2ccc(NC(=O)c3oc4ccccc4c3C)cc2)n1 | -2.64%
74 | Cc1cnc(Nc2cccc(C3CCN(C(=O)C4(NC(=O)CC(C)(C)C)CCCCC4)CC3)n2)s1 | -16.1%
75 | COc1cc(NS(=O)(=O)c2ccc(NC(=O)CCl)cc2)nc(OC)n1 | -5.68%
76 | COc1cc(NS(=O)(=O)c2ccc(NC(=O)COc3ccc(C)cc3)cc2)nc(OC)n1 | 1.75%
77 | COc1cc(NS(=O)(=O)c2ccc(NC(=O)c3ccccc3C)cc2)nc(OC)n1 | -0.335%
78 | CC(=O)Nc1cccc(-c2csc(Nc3cccc(C)n3)n2)c1 | 5.18%

Row | Compound | relative growth recovery
79 | COCC(=O)N1CCCC1c1cccc(Nc2nc(C)cs2)n1 (stereo not drawn) | -7.27%
80 | Cc1ccc(Oc2ccc(N3C(=O)c4ccc(Oc5ccc(N)cc5)cc4C3=O)cc2)cc1C | -8.53%
81 | CC(=O)N1CCCCC1c1csc(Nc2ccccn2)n1 (stereo not drawn) | 1.36%
82 | CC(C)(C)C(=O)NC1(C(=O)N2CCC(c3cccc(Nc4ncc(Cl)s4)n3)CC2)CCCCC1 | -18.6%
83 | Cc1csc(Nc2cccc(C3CN(C(=O)CCC4CCCC4)CCO3)n2)n1 (stereo not drawn) | 21%
84 | Cc1cc(C)nc(NS(=O)(=O)c2ccc(NC(=S)NC(=O)c3ccc(F)c(F)c3)cc2)n1 | -2.13%
85 | Cc1cnc(Nc2cccc(C3CN(C(=O)COc4ccccc4)CCO3)n2)s1 (stereo not drawn) | -5.58%
86 | CC(=O)N1CCCC1c1csc(Nc2ccccn2)n1 (stereo not drawn) | -4.06%
87 | Cc1csc(Nc2cccc(C3CCCN3C(=O)CO)n2)n1 (stereo not drawn) | 1.4%
88 | Cc1ccc2[nH]c3nc(SCC(=O)Nc4ccc(C)c(Cl)c4)nnc3c2c1 | -24.6%
89 | Nc1ccc(Oc2ccc3c(c2)C(=O)N(CCO)C3=O)cc1 | 2.76%
90 | Cc1ccnc(NS(=O)(=O)c2ccc(NC(=O)Cc3ccc(Cl)cc3)cc2)n1 | 2.92%
91 | O=C(/C=C/c1ccccc1)N1CCCC(c2csc(Nc3ccccn3)n2)C1 (stereo not drawn) | 31.2%
92 | O=C(CCCOc1ccc(Cl)cc1)Nc1ccc(S(=O)(=O)Nc2ncccn2)cc1 | 0.13%
93 | CC(=O)Nc1ccc(-c2csc(Nc3cccc(C)n3)n2)cc1 | 0.905%
94 | O=S(=O)(Nc1ccc(S(=O)(=O)Nc2ncccn2)cc1)c1ccc(Cl)cc1 | -4.2%
95 | Cc1csc(Nc2cccc(C3CCN(C(=O)Cn4nc(C)cc4C)CC3)n2)n1 | 16.9%
96 | O=[N+]([O-])c1ccc(S(=O)(=O)Nc2nc3ccccc3nc2Nc2ccccc2)cc1 | 8.16%
97 | Cc1cnc(Nc2cccc(C3CN(C(=O)C4CCCCC4)CCO3)n2)s1 (stereo not drawn) | -11.7%
98 | O=C(Nc1ccc(S(=O)(=O)Nc2ncccn2)cc1)c1ccc2c(c1)OCO2 | -3.11%
99 | COc1ccc(CCC(=O)N2CCOC(c3cccc(Nc4nc(C)cs4)n3)C2)cc1 (stereo not drawn) | 32.4%
100 | Cc1cnc(Nc2cccc(C3CCN(C(=O)c4cccc5cccnc45)CC3)n2)s1 | -2%
101 | Cc1cnc(Nc2cccc(C3CCN(C(=O)C4(N)CCCCC4)CC3)n2)s1 | -17.6%
102 | Cc1csc(Nc2cccc(C3CN(C(=O)Cn4nc(C)ccc4=O)CCO3)n2)n1 (stereo not drawn) | 1.32%
103 | Cc1cnc(Nc2cccc(C3CCCN3C(=O)CCCc3ccc(F)cc3)n2)s1 (stereo not drawn) | 0.955%
